One test has as its system WaGa. Put plainly: qHTS assay to identify novel small-molecules to repurpose for Merkel cell carcinoma treatment (AID 1296009). Also: nearly all actives have a fitted effect of over 60% in size. Also: potency is read from the fitted curve at half-maximal effect. The note with it: MCC and control cell lines, CellTiter-Glo viability, 72 h; series mostly up to 46 µM. The method in brief:
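Dose-response viability screen; 72 hr exposure at 37 degree celsius; CellTiter-Glo added, 10 min room temperature, luminescence read; RLUs scaled between no-cell and DMSO wells.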

Test [1] in a line: Drug repurposing screens with cells derived from glioblastoma tumor samples (AID 1345199). Also: nearly all actives have a fitted effect of over 40% in size. Also: potency is read from the fitted curve at half-maximal effect. Conditions: GBM patient neurospheres viability, ATP luminescence, 48 h. The method in brief: (§1)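 Primary testing used CD133+ neurospheres from four GBM patients, seven concentrations, 48 h exposure and ATP-based viability; confirmation added three slower-growing patient lines.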
The test system of the next test is astro. The description is as above. Conditions: viability, ATP luminescence, 48 h; series mostly up to 45.9 µM. A digest of the protocol: as §1
The test system of another test is C33A. Put plainly: Primary qHTS to identify gynecologic anti-cancer compounds using libraries of approved drugs and bioactive compounds (AID 1345084). Also: nearly all actives have a fitted effect of over 55% in size. Conditions: Gynecologic cancer cell panel viability, ATPlite luminescence, 48 h; series mostly up to 57.5 µM. A digest of the protocol: (§2)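 48 h compound exposure at 37 C, 5% CO2; five-point qHTS. ATPlite luminescence readout of cell ATP.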

A further test deals with CAOV3. The description is as above. The note with it: Gynecologic cancer cell panel viability, ATPlite luminescence, 48 h; series mostly up to 57.5 µM. A digest of the protocol: as §2
The next test concerns CASKI. The test is described as above. Conditions: Gynecologic cancer cell panel viability, ATPlite luminescence, 48 h; series mostly up to 57.5 µM. A digest of the protocol:
as §2
In general terms: ATP-based viability assays read luminescence as a measure of living cells.

The next test relates to Es-2. The description is as above. Conditions: Gynecologic cancer cell panel viability, ATPlite luminescence, 48 h; series mostly up to 57.5 µM. The method in brief:
as §2

The test system of another test is HeLa. The test is described as above. Conditions: Gynecologic cancer cell panel viability, ATPlite luminescence, 48 h; series mostly up to 57.5 µM. The method in brief: as §2
Another test has as its system Hek293T. The description is as above. The note with it: Gynecologic cancer cell panel viability, ATPlite luminescence, 48 h, control line for the selectivity index; series mostly up to 57.5 µM. A digest of the protocol: as §2
In the next test the test system is JEG-3. Described as above. Conditions: Gynecologic cancer cell panel viability, ATPlite luminescence, 48 h; series mostly up to 57.5 µM. A digest of the protocol: as §2
A further test concerns OV90. Described as above. Conditions: Gynecologic cancer cell panel viability, ATPlite luminescence, 48 h; series mostly up to 57.5 µM. The method in brief:
as §2

A further test relates to PA-1. Described as above. Conditions: Gynecologic cancer cell panel viability, ATPlite luminescence, 48 h; series mostly up to 57.5 µM. The method in brief: as §2
For the next test, the system named is Tov-21-G. The test is described as above. Conditions: Gynecologic cancer cell panel viability, ATPlite luminescence, 48 h; series mostly up to 57.5 µM. A digest of the protocol: as §2
The subject of another test is Tov112D. Described as above. Conditions: Gynecologic cancer cell panel viability, ATPlite luminescence, 48 h; series mostly up to 57.5 µM. The method in brief: as §2
In a further test the test system is SKOV3. The test is described as above. Conditions: Gynecologic cancer cell panel viability, ATPlite luminescence, 48 h; series mostly up to 57.5 µM. A digest of the protocol:
as §2

Test [2] can be described thus: qHTS assay to identify inhibitors of the type 1 interferon - major histocompatibility complex class I in skeletal muscle: Counter screen cell viability and HiBit confirmation (AID 1347412). Also: nearly all actives have a fitted effect of over 60% in size. The note with it: iHSKM muscle cells + IFN-b, HiBiT or CellTiter-Glo, 24 h, at 45.9 µM (top of the series). A digest of the protocol: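 CRISPR HLA-B*08:01-HiBit immortalized human myoblasts (C25cl48) stimulated with 4 ng/ml IFN-beta and compounds (12-point 1:3, top 46 uM final) for 24 h at 37 C. Duplicate plates read by HiBit lytic luminescence or CellTiter Glo ATP.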

Where [3] appears, read: at 46.1 µM (top of the series), tumour line C.
Setting [4] is: at 45.9 µM (top of the series), tumour line B.
The mark [5] stands for this setting: at 45.9 µM (top of the series), tumour line D.
[6] abbreviates: at 46 µM (top of the series), tumour line A.

SMILES strings stand for the structures. Several values for one entry are separate records, joined by “and”; a condition that tells them apart may be missing. Identical values can stand only once. Results filed as inconclusive are left out. Values without a mark were called inactive. Activity calls are given as the source filed them. Calls follow the shape of the dose curve; as a rule, active = well fitted curve in the direction sought with a large enough effect; inconclusive = small, poorly fitted or top-dose-only effect, or another doubt; inactive = no such curve, though single readings can be large; an effect the other way counts as inactive or inconclusive.
% is scaled to controls: 0 for no effect and ±100 for the full control effect.

Consider `O=C1c2ccccc2-c2n[nH]c3cccc1c23`, for which the Potency in the test with WaGa was 2.64 µM (active); in [1] (tumour line D), 12.6 µM (active); in the test with astro, 10 µM (active). The activity, negative = cell killing in test [1] (setting [3]) was -13.2%.

For the compound `CN(C)CCc1c[nH]c2ccc(Cn3cncn3)cc12`, the Potency result in the test on WaGa and in the test with astro was “inactive” each time. Also, the activity, negative = cell killing in test [1] (setting [4]) was -9.89%; in [1] (setting [5]), -20.8%; in [1] (setting [3]), -16%.

For `CCOc1cc(CC(=O)N[C@@H](CC(C)C)c2ccccc2N2CCCCC2)ccc1C(=O)O`, the Potency entry in the test with WaGa and in the test on astro was “inactive” in each case. In addition, the activity, negative = cell killing is -12% in [1] (at 20 µM (top of the series), tumour line C); -4.95% in [1] (at 21.2 µM (top of the series), tumour line B); -25.3% in test [1] (at 21.2 µM (top of the series), tumour line D); -13.6% in test [1] (at 21.3 µM (top of the series), tumour line A).

`CCCCCCCCCCCCCCCCCCCCCCO`: the Potency result in the test with WaGa and in the test on astro was “inactive” in each case. The activity, negative = cell killing was -4.68% in [1] (setting [4]), 1.13% in test [1] (setting [5]), -31.4% in test [1] (setting [6]) and 4.25% in [1] (setting [3]).

Turning to `CNC[C@@H](O)[C@@H](O)[C@H](O)[C@H](O)CO`, the Potency result in the test with WaGa and in the test with astro was “inactive” in each case. For the same compound, the activity, negative = cell killing is 0.477% in test [1] (setting [4]), -17.4% in [1] (setting [5]) and -4.13% in test [1] (setting [3]).

Take `CCOC(=O)C1=C[C@@H](OC(CC)CC)[C@H](NC(C)=O)[C@@H](N)C1`: the Potency entry with WaGa and in the test on astro was “inactive” each time. For the same compound, the activity, negative = cell killing was -10.4% in [1] (setting [4]), -1.97% in test [1] (setting [5]) and 5.2% in test [1] (setting [3]).

Regarding `C[C@H](Cn1cnc2c(N)ncnc21)OCP(=O)(O)O`, the Potency entry in the test with WaGa and in the test on astro was “inactive” in each case. Further, the activity, negative = cell killing in test [1] (setting [4]) is -17.6%; in test [1] (setting [5]) it was -7.53%; in [1] (setting [6]) it was -24.5%; in [1] (setting [3]), -20.5%.

For the compound `COCCCN1CCC(NC(=O)c2cc(Cl)c(N)c3c2OCC3)CC1`, the Potency entry in the test with C33A, with CAOV3, in the test with CASKI, in the test with Es-2, in the test with HeLa and in the test with Hek293T was “inactive” each time. The Potency entry with JEG-3, with OV90, in the test with PA-1, with Tov-21-G and in the test with Tov112D was “inactive” in each case.

Consider `Nc1ccn([C@@H]2O[C@H](CO)[C@@H](O)C2O)c(=O)n1` (some centres not stated), for which the Potency result in the test with WaGa and in the test with astro was “inactive” each time. The values for the activity, negative = cell killing in test [1] (setting [5]) and in [1] (setting [3]) were -14.9% and -25.6%, respectively. Moreover, the Potency in test [1] (tumour line A) is 7.08 µM (active).

Take `Nc1cccc2c1CN(C1CCC(=O)NC1=O)C2=O` (configuration not stated): the Potency entry in the test with C33A, with CASKI, in the test with Es-2, with HeLa, in the test on Hek293T and with JEG-3 was “inactive” each time. Besides, the Potency entry in the test with OV90, in the test with PA-1, in the test on SKOV3, with Tov-21-G, with Tov112D and in the test on astro was “inactive” in each case. The activity, negative = cell killing in test [1] (setting [4]) is -18.6%; in test [1] (setting [5]), -1.35%; in test [1] (setting [6]), -28.8%; in [1] (setting [3]) it was -29.8%.

With `COC(=O)C1=C(C)NC(C)=C(C(=O)OCCCN2CCC(c3ccccc3)(c3ccccc3)CC2)C1c1cccc([N+](=O)[O-])c1` (configuration not stated), the Potency result in the test with WaGa, with HeLa, in the test with JEG-3, in the test with Tov-21-G and in the test on Tov112D was “inactive” each time. For the same compound, the Potency with astro is 17.8 µM (active). Besides, the values for the activity change, negative = inhibition in [2] (HiBiT) and in test [2] (Viability) were 4.03% and -24.5%, respectively.

For the compound `O=c1oc2cc(O)ccc2s1`, the Potency entry with WaGa and in the test on astro was “inactive” in each case. The activity, negative = cell killing in test [1] (setting [4]) was -24%. In addition, the Potency in test [1] (tumour line C) is 23.1 µM (active).

Take `CC(C)[N+]1(C)[C@@H]2CC[C@H]1CC(OC(=O)C(CO)c1ccccc1)C2` (some centres not stated): in the test on WaGa, the Potency was 18.7 µM (active). Also, the activity, negative = cell killing in test [1] (setting [4]) was -10.3% and -8.73%; in test [1] (setting [5]) it was -5.23% and -7.38%; in test [1] (setting [6]) it was -16.8%; in test [1] (setting [3]), 14% and -28.4%. For the same compound, the Potency entry with astro is “inactive”.

The values are drawn from PubChem BioAssay (NCATS).
